Screening data deposited in PubChem by National Center for Advancing Translational Sciences (NCATS).
Sampled rows, rich in hits. Any-hit rate of the full collection: about 13%.
Pf growth 48h – P. falciparum growth inhibition at 48 hours (one generation); Potency, µM (top dose mostly 28.7 µM), for inactives: at the highest dose activity change, negative = inhibition, usual class: inhibitors; AID 504832; P. falciparum luciferase growth in erythrocytes, 48 h; actives 5.9% (n = 310,000); also: potency is read from the fitted curve at half-maximal effect
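A one-generation exposure of luciferase-tagged malaria parasites in RPMI 1640/Albumax erythrocyte culture, 37 C and 5% CO2. Inhibition is inferred from decreased luminescence after adding detection reagent.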
Pf growth 96h – P. falciparum growth inhibition at 96 hour, primary screen for plastid delayed-death inhibitors. P. falciparum luciferase reporter growth, 96 h. AID 504834. Potency, µM (titrated, usually from 28.7 µM), for the others: top-dose activity change, negative = inhibition, most hits filed as inhibitors. actives 6.9% (n = 320,000); also: potency is read from the fitted curve at half-maximal effect
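Parasite growth measured via integrated firefly luciferase reporter in P. falciparum. Infected erythrocytes at 2% hematocrit, 0.05% parasitemia final were treated 96 hours at 37 C under 5% CO2, and luminescence was read.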
HCMV inh – inhibitors of human cytomegalovirus; AID 1259415; activity change, negative = inhibition, % at 57.5 µM; actives 4.5% (n = 410,000); HFF cells, HCMV-luciferase reporter, 72 h; stronger effect = lower value; in the data active = activity change below about -60%; inconclusive = no clear call, values can overlap the other calls; inactive = above about -39%
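Steps: HFFs plated, 16 h 37C; compounds added; HCMV-luciferase added to MOI 1 PFU/cell; 72 h 37C; OneGlo reagent, 5 min room temperature; luminescence read, normalized to controls.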
HCV inhibitor – inhibitors of hepatitis C virus infection; Huh7.5.1 HCVcc-Cre infection, luciferase reporter, 44 h; Potency, µM (titrated, usually from 41.8 µM), for the others: at the highest dose activity change, negative = inhibition, hits mostly inhibitors; actives 3.4% (n = 340,000); also: potency is read from the fitted curve at half-maximal effect
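1,000 cells/well; 4 h culture; + compound; + HCVcc-Cre (~0.5 moi); 44 h; luciferase substrate, RT 15 min; read 15 sec.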
Numbers without * were called inactive; [ ] = dose if it differs, or a comment. Unless noted, calls follow the shape of the dose curve; as a rule, active = well fitted inhibition curve with a large enough effect; inconclusive = small, poorly fitted or top-dose-only effect, or another doubt; inactive = no such curve, though single readings can be large or run the other way. % is scaled to controls: 0 for no effect and ±100 for the full control effect.

Screening Cc1cccc(C)c1-n1ncc(C(=O)NC2CCCC2)c1C1CCN(C(=O)OC(C)(C)C)CC1 returned HCMV inh 5.
CC(=O)c1cccc(NC(=O)Cn2ccn3nc(-c4ccccc4)cc3c2=O)c1 was read as HCMV inh -5.
For Cc1ccc(S(=O)(=O)c2nc(-c3ccco3)oc2SC(C)c2ccccc2)cc1 (configuration not stated) the results were HCMV inh -32.
Screening CCC(C(=O)Nc1cc(-c2cn3cccnc3n2)ccc1C)c1ccccc1 (configuration not stated) returned HCMV inh 18.
For Clc1ccc2nc3ccccn3c2c1 the results were Pf growth 48h 12%, Pf growth 96h -7%, HCMV inh 8 and HCV inhibitor 10µM*.
`Cc1nn(-c2ccccc2)c2nc(C3CC3)cc(C(=O)Nc3cccc(F)c3)c12` gave HCMV inh -67*.
For COCCCN1C(=O)c2[nH]nc(-c3ccccc3O)c2C1c1ccc(Cl)cc1 (configuration not stated) the results were Pf growth 48h inconclusive, Pf growth 96h inconclusive, HCMV inh 5 and HCV inhibitor inconclusive.
`N#Cc1ccc(NCC(=O)Nc2ccc(S(=O)(=O)N3CCCCC3)cc2)cc1` gave Pf growth 48h 9.3µM*, Pf growth 96h inconclusive, HCMV inh -6 and HCV inhibitor -15%.
For CC(=O)c1c(C)[nH]c(C2=NNC(=NC(C)(C)C)SC2)c1C the results were Pf growth 48h 0%, Pf growth 96h 2.6µM*, HCMV inh 73 and HCV inhibitor 5%.
O=C(CCc1nc2ccccc2[nH]c1=O)OCC(=O)c1ccc(Cl)cc1 was read as Pf growth 48h -2%, Pf growth 96h 11%, HCMV inh -21 and HCV inhibitor 19%.
Screening CCSc1nc(N)nc2c1ncn2C1OC(CO)C(O)C1O (configuration not stated) returned HCMV inh 3 and HCV inhibitor -2%.
For Brc1ccc(-c2cnc3n2CCCC3)cc1 the results were Pf growth 48h inconclusive, Pf growth 96h -7%[5.75 µM], HCMV inh -21 and HCV inhibitor inconclusive.
Screening CN(C)CC(=O)N1[C@@H]2c3ccc(C4=CCCCC4)c(=O)n3C[C@H]1[C@H](CO)[C@H]2C(=O)NCC1CC1 returned HCMV inh -16.
Screening CCSc1nnc(NC(=O)c2c(-c3ccccc3Cl)noc2C)s1 returned Pf growth 96h 5.9µM*, HCMV inh -10 and HCV inhibitor 12%.
`CC(C)Oc1ccc(C(CC(=O)NCCCN(C)C)c2ccc(F)cc2)cc1` (configuration not stated) gave Pf growth 48h inconclusive, Pf growth 96h 12µM*, HCMV inh inconclusive and HCV inhibitor inconclusive.
`CCN(C(=O)CN(C)Cc1c(F)cccc1Cl)c1c(N)n(Cc2ccccc2)c(=O)[nH]c1=O` gave Pf growth 48h -10%, Pf growth 96h inconclusive, HCMV inh -65* and HCV inhibitor 30%.
`Cc1nc(-c2ccccc2)sc1CCNS(=O)(=O)c1ccccc1` gave HCMV inh -3.
Screening CC(=O)N1CCc2nc3sc(C(=O)Nc4ccc(Cl)cc4F)c(N)c3c(C(F)(F)F)c2C1 returned HCMV inh 14.
`COc1ccc(C(O)C(CN2CCOCC2)c2ccccc2)cc1` (configuration not stated) gave Pf growth 48h inconclusive, Pf growth 96h 9.3µM*, HCMV inh 6 and HCV inhibitor 11%.
C=CCn1cnc2c(c1=O)c1nc3ccccc3nc1n2-c1ccccc1 was read as Pf growth 96h 5.9µM*.
For CC(NCc1ccccc1Cl)C(O)c1ccccc1 (configuration not stated) the results were Pf growth 48h 9.3µM*, Pf growth 96h 7.4µM*, HCMV inh 16 and HCV inhibitor 5%.
For CCOC(=O)C(=Cc1ccc(F)cc1)C(=O)OCC the results were Pf growth 48h -1% and Pf growth 96h -18%.
Screening COc1cc(NC(=O)c2c(-c3ccccc3Cl)noc2C)c2ncccc2c1 returned HCMV inh -23 and HCV inhibitor inconclusive.
`Cc1cccc(-c2nnc(SCc3nc4ccccc4[nH]3)n2Cc2ccco2)c1` gave Pf growth 48h inconclusive, Pf growth 96h inconclusive, HCMV inh -61* and HCV inhibitor inconclusive.
COc1ccccc1Nc1sc(C(=O)c2ccc(C)cc2C)c(N)c1S(=O)(=O)c1ccccc1 was read as HCMV inh -6.
`Cc1c[nH]c2cccc(OCC(O)CNC(C)(C)C)c12` (configuration not stated) gave Pf growth 48h 8%, Pf growth 96h 16%, HCMV inh 12 and HCV inhibitor 0%.
`CN(C)CCNC(=O)c1cccc(-c2cnc3c(NC=O)cc(-c4ccc(S(C)(=O)=O)cc4)cn23)c1` gave HCMV inh -66*.
For CCc1cccc2c(-c3ccc(F)cc3)nc(SCC(=O)Nc3ccccc3)nc12 the results were HCMV inh 17.
For Cc1cc(NC(=O)c2ccc([N+](=O)[O-])o2)ccc1NC(=O)c1ccco1 the results were Pf growth 48h 8.3µM*, Pf growth 96h -35%[1.15 µM], HCMV inh -85* and HCV inhibitor inconclusive.
For COc1ccc(CNC[C@@H](CCCCN(C)Cc2ccc(OC)cc2)N2C[C@H](c3ccccc3)N(CCc3ccc(Cl)c(Cl)c3)C(=O)C2=O)cc1 the results were Pf growth 48h 1.7µM*, Pf growth 96h 2.3µM* and HCV inhibitor -9%[8.37 µM].
For CN(C)c1ccc(N=Nc2ccccc2C(=O)OCC(=O)N2CCCC2)cc1 the results were Pf growth 48h inconclusive, Pf growth 96h 13µM*, HCMV inh -12 and HCV inhibitor inconclusive.
For Cc1cc(O)ccc1C1(c2ccc(O)cc2C)OC(=O)c2ccccc21 the results were Pf growth 48h 7%, Pf growth 96h 36%, HCMV inh -96* and HCV inhibitor 2%.
COc1cccc(C(C)(O)c2nc(-c3ccc(N(C)C)cc3)cs2)c1 (configuration not stated) was read as HCMV inh -74*.
Cc1cccc(CNC(=O)CCCn2c(=O)c3cccn3c3ccc(F)cc32)c1 was read as HCMV inh 24.
CC(=O)c1ccc2c3c(cc(C)c2c1)CCCC3 was read as HCMV inh -66* and HCV inhibitor 11µM*.
Screening Cn1c(=O)n(C)c2cc(CNCc3ccc(C(=O)O)cc3)ccc21 returned HCMV inh 5.
